Source: PubChem (National Center for Advancing Translational Sciences (NCATS))
Rows were chosen to be rich in hits. Some 2.4% of all compounds tested hit in one or more screens of this group.
POLI inh: blocks human DNA polymerase iota activity; Q9UNA4; 390,000 compounds, 1% hits; Pol iota fluorescent replication assay, 10 min; Potency, µM (top dose mostly 115 µM), without a hit: top-dose activity, negative = inhibition, hits mostly inhibitors; further: potency means the concentration at half of the fitted maximal effect
Target sequence (Q9UNA4 whole entry, looked up): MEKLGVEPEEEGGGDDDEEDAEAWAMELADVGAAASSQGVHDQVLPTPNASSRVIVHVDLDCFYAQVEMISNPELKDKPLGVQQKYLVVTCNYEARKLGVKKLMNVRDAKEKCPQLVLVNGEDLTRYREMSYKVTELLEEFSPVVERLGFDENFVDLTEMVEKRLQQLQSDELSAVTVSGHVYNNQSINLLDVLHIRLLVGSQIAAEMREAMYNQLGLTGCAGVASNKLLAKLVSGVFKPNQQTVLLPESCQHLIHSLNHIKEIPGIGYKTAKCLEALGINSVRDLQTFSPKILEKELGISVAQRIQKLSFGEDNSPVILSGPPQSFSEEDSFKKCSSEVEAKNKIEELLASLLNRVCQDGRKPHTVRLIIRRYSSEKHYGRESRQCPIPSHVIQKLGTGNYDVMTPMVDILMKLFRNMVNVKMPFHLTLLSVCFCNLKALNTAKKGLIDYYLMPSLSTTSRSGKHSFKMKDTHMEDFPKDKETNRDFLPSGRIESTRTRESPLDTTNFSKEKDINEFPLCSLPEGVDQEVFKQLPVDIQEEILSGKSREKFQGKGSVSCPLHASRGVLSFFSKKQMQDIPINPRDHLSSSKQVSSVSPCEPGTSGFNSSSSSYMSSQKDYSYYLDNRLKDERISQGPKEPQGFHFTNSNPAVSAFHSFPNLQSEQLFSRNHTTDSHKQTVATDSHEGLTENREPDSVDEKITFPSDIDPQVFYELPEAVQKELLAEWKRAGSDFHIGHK
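Pol iota at 10 nM preincubated 15 min with compounds at room temperature; reaction started with fluorescent substrate, 50 nM final. Fluorescence read kinetically at 0 and 10 min; buffer-only wells as negative control.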
Pol eta inh-1: blocks human DNA polymerase eta activity; 390,000 compounds, 1.2% hits; Q9Y253; recombinant Pol eta, fluorescent DNA replication assay; Potency, µM (titrated, usually from 114 µM), without a hit: at the highest dose activity change, negative = inhibition, hits mostly inhibitors; further: potency means the concentration at half of the fitted maximal effect; on the % scale 0 is the no-effect control and ±100 the full control effect
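Pol eta at 10 nM preincubated with compounds 15 min at room temperature; reaction started with fluorescent substrate (50 nM final) and read kinetically at 0 and 10 min.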
Pol kappa inh-1: inhibitors of human DNA polymerase kappa; purified Pol kappa, fluorescent DNA synthesis assay, 10 min; Potency, µM (highest dose often 107 µM), for the others: at the top dose activity, negative = inhibition, hits mostly inhibitors; 400,000 compounds, 0.53% hits; further: potency means the concentration at half of the fitted maximal effect; on the % scale 0 is the no-effect control and ±100 the full control effect
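Kinetic fluorescence screen: compound preincubated 15 min RT with 10 nM enzyme; 50 nM substrate (final) initiates; reads at 0/10 min.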
L3MBTL1 block: L3MBTL1 (human) inhibition; Potency, µM (highest dose often 57.1 µM), without a hit: at the top dose activity, negative = inhibition, actives largely listed as inhibitors; AlphaScreen L3MBTL1–H3K9me1 peptide binding; Q9Y468; AID 485360; 230,000 compounds, 0.66% hits; further: potency means the concentration at half of the fitted maximal effect; on the % scale 0 is the no-effect control and ±100 the full control effect; nearly all actives have a fitted effect of over 60% in size
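AlphaScreen proximity signal between nickel-chelate acceptor and streptavidin donor beads (final 10 ug/mL) reports binding of 50 nM L3MBTL1 to 75 nM biotin-H3 K9me1 peptide; complex incubated with compounds 30 min at room temperature; cefsulodin titration as control.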
Pol beta inh: blocks human DNA polymerase beta activity. Potency, µM (series often up to 114 µM), for inactives: top-dose activity change, negative = inhibition, hits mostly inhibitors. Pol beta primer extension/strand displacement, fluorescence kinetic. 340,000 compounds, 1.3% hits; further: potency means the concentration at half of the fitted maximal effect; on the % scale 0 is the no-effect control and ±100 the full control effect
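Values derive from four-parameter Hill fits of normalized kinetic data: reads at 0 and 10 min following addition of 50 nM substrate to 10 nM Pol beta preincubated 15 min with compound.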
GALK inh confirm: galactokinase (human) inhibition, confirmation. shares compounds with Pol eta inh-1. purified GALK, Kinase-Glo ATP depletion luminescence. Potency, µM (titrated, usually from 115 µM), for the others: top-dose activity, negative = inhibition, hits mostly inhibitors. 150 compounds, 70% hits
GALK redox cs: generates H2O2 by redox cycling, flagging GALK artifacts; shares compounds with Pol eta inh-1; Phenol red-HRP H2O2 redox cycling, absorbance 600 nm; Potency, µM (doses to about 115 µM), without a hit: top-dose activity change, negative = H2O2 signal, hits mostly inhibitors; 150 compounds, 40% hits; AID 2035
HEK293 viability: counter-screen for GALK inhibitors: HEK293 cell cytotoxicity; shares compounds with Pol eta inh-1; 170 compounds, 10% hits; HEK-293 viability, ATP luminescence (CellTiter-Glo), 24/48 h; Potency, µM (top dose mostly 46.1 µM), without a hit: at the top dose activity change, negative = cytotoxicity, hits mostly inhibitors; further: potency means the concentration at half of the fitted maximal effect; on the % scale 0 is the no-effect control and ±100 the full control effect
Pol kappa inh-2: Pol kappa (human) inhibition, cherry-pick confirmation; shares compounds with Pol eta inh-1; purified Pol-kappa, fluorescent strand-displacement substrate; Potency, µM, most hits filed as inhibitors; 920 compounds, 76% hits; AID 720501; further: potency means the concentration at half of the fitted maximal effect
Pol eta inh-2: confirmation of human DNA polymerase eta inhibitors | Pol eta primer extension, TAMRA/BHQ fluorescence, 10 min | Potency, µM, usual class: inhibitors | AID 720502 | shares compounds with Pol eta inh-1 | 2,600 compounds, 64% hits; further: potency means the concentration at half of the fitted maximal effect
An asterisk follows results filed as active; ? = inconclusive; / = not tested or not shown; [ ] = dose if it differs, or a comment. The call rests on the fitted dose curve; in most records, active means well fitted curve in the direction sought with a large enough effect; inconclusive means small, poorly fitted or top-dose-only effect, or another doubt; inactive means no such curve, though single readings can be large; an effect the other way counts as inactive or inconclusive.

SMILES	POLI inh	Pol eta inh-1	Pol kappa inh-1	L3MBTL1 block	Pol beta inh	Pol eta inh-2	others
Cc1ccccc1OCC(=O)Nc1nnc(S(=O)(=O)N2CCCCCC2)s1	-11%	5%	-13%	/	-16%	/
O=[N+]([O-])c1cc(Br)cc(C=Nc2ccc3c(c2)OCO3)c1O	?	79µM*	?	-10%	25µM*	76*
COc1cc(/C=N/NC(=O)c2cc(-c3c(C)nn(-c4ccccc4)c3C)n[nH]2)ccc1O	3.2µM*	20µM*	?	/	?	54*
Cc1ccc(S(=O)(=O)/N=C2/NC(=O)/C(=C\c3cc(Br)cc(Br)c3O)S2)cc1	?	22µM*	-35%	/	?	/	GALK inh confirm=24µM*;GALK redox cs=-2%;HEK293 viability=8%
Cc1ccc(OCCNC(=O)CNC(=O)c2ccc(Cl)c([N+](=O)[O-])c2)cc1	31%	?	-5%	1%	/	/
CCC(=O)c1ccc(CCCCCC(=O)O)s1	?	8.9µM*	?	/	35µM*	38*
CNS(=O)(=O)c1cc(N)ccc1C	0%	-6%	-5%	6%	38%	/
Cc1cccc(-n2nc3c(c2NC(=O)c2ccco2)CS(=O)C3)c1C (configuration not stated)	81%	-17%	4%	8%	0%	/
Cc1nc2cnc(N3CCOCC3)nc2n(C2CC2)c1=O	/	/	0%[60.1 µM]	/	/	/
Cc1ccc(S(=O)(=O)N2C[C@H]3[C@H]4C(=O)N(c5ccccc5)C(=O)[C@H]4C[C@H](OC(=O)NC4CCCC4)[C@@]3(O)C2)cc1	/	-16%	/	/	/	/
COC(=O)Cc1cc(C)cc2c(=O)cc(-c3ccoc3)oc12	?	50µM*	-41%	/	/	?
Cc1ccc(C(=O)OCC(=O)c2ccc(CC(=O)N3CCOCC3)s2)cc1C	22µM*	13µM*	79µM*	?	/	?
Cc1c(OC(C)C(=O)NC(Cc2c[nH]c3ccc(O)cc23)C(=O)O)ccc2c1oc(=O)c1ccccc12 (configuration not stated)	45µM*	20µM*	?	-30%	2.5µM*	?
Cc1ccccc1N1C(=O)c2cc(N)ccc2N/C1=C\F	/	/	2%[19.4 µM]	/	/	/
COC(=O)[C@@]1(Cc2ccccc2)[C@H]2C(=O)N(C)C(=O)[C@H]2[C@H]2CN=C(SCc3ccccc3)N21	?	-5%	-3%	-4%	/	/
CCOC(=O)c1cc2c(OC)c(OC)ccc2c2[nH]cc(C#N)c(=O)c12	/	-13%	/	/	/	/
N=C(N)SCc1ncccc1O	50µM*	-3%	-46%	-11%	-3%	?
CC(=O)Nc1ccc2c(O)cc(S(=O)(=O)O)cc2c1	20µM*	32µM*	?	/	/	?	Pol kappa inh-2=?
O=S(=O)(c1ccc(Br)cc1)c1nc(-c2ccco2)oc1NCCCn1ccnc1	15%	-15%	1%	?	/	/
CN(C)CCCO[C@H]1[C@@H]2OC(C)(C)O[C@@H]2O[C@@H]1[C@H](O)CO	/	/	-6%[12 µM]	/	/	/
O=C(CCS(=O)(=O)c1ccc(Br)cc1)NCc1cccs1	18µM*	18µM*	?	/	16µM*	?
NS(=O)(=O)c1ccc(Oc2ccc(S(N)(=O)=O)cc2)cc1	6%	-14%	-1%	3%	-2%	/
CCOc1cc(CO)cc(Br)c1OCC(=O)O	?	16µM*	-34%	/	/	85*
O=C1N=C(N2C=CC(=C3C=CNC=C3)C=C2)/C(=C/N=NC(=O)c2ccccc2O)S1	32µM*	18µM*	?	/	14µM*	76*
COc1ccc(C2CC(=O)c3c([nH]c(C(=O)OCc4ccccc4)c3C)C2)cc1 (configuration not stated)	16%	?	-17%	/	?	/
SMILES	POLI inh	Pol eta inh-1	Pol kappa inh-1	L3MBTL1 block	Pol beta inh	Pol eta inh-2	others
Cc1ccc(NC(=O)CSCc2cc(=O)c3ccccc3[nH]2)c(C)c1	4%	4%	-7%[60.1 µM]	/	-1%	/
Cc1ccc(CCNC(=O)c2c[nH]c3ccc(S(=O)(=O)Nc4ccc(C)cc4C)cc3c2=O)cc1	?	50µM*	-14%[60.1 µM]	?	?	?
CS(=O)(=O)Oc1ccc2c(c1)O/C(=C\c1cccnc1)C2=O	-9%	-14%	-7%	-4%	26%	/
Cc1c(Cl)cnc(NC(=O)COC(=O)[C@H](C)NC(=O)c2ccccc2)c1Cl	?	50µM*	-27%	-9%	/	?	Pol kappa inh-2=?
CSc1cccc(N2CC(C(=O)N(CC(C)C)c3c(N)n(Cc4ccccc4)c(=O)[nH]c3=O)CC2=O)c1 (configuration not stated)	?	25µM*	?	?	/	?
Cc1ccc(N2CC(NC(=O)Cc3ccc(F)cc3)CC2=O)cc1C (configuration not stated)	27%	-18%	0%[60.1 µM]	/	-4%	/
CCSc1nnc(NC(=O)C2CC=CCC2C(=O)O)s1 (configuration not stated)	?	20µM*	-3%	?	32µM*	?
CC(C(=O)N(C)C1CCS(=O)(=O)C1)N1C(=O)/C(=C/c2ccco2)SC1=S (configuration not stated)	32µM*	22µM*	?	/	?	76*
Cc1nc(SCC(=O)N2CCCC2=O)c2c(C)c(C)sc2n1	/	-3%	/	/	/	/
CCC(=O)N(Cc1cc(=O)[nH]c2ccccc12)c1ccccc1	15%	1%	-12%	-2%	29%	/
O=C1CCC2=C1C1(CCCC1)N=C(Nc1nc3ccccc3o1)N2	/	/	/	/	/	/	HEK293 viability=-17%
O=C(O)c1cc(NS(=O)(=O)c2ccc(NCc3ccccc3)c([N+](=O)[O-])c2)cc(C(=O)O)c1	-11%	16µM*	-24%	?	-20%	/	Pol kappa inh-2=?
O=C(Nc1cccc(Cl)c1)OCCOC(=O)Nc1cccc(Cl)c1	-29%	-19%	3%	/	/	/
CC(C)(C)n1ncc2c(=O)n(Cc3ccc(F)cc3)cnc21	-17%	/	-4%	/	/	/
